# Screening data as filed in PubChem BioAssay.
# Tb PYK inh – blocks Trypanosoma brucei pyruvate kinase; AID 624173; TbPYK enzyme, Kinase-Glo Plus ATP luminescence, 45 min; 0.12% of 410,000 active; Q57TT1; Potency, µM (highest dose often 76.8 µM), actives largely listed as inhibitors; further: nearly all actives have a fitted effect of over 50% in size
#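 T. brucei PYK with substrate was exposed to pin-transferred compounds across a concentration series, then started with 130 uM ADP (final). After 45 min at room temperature, Kinase-Glo Plus luminescence was read, normalized and curve-fitted.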
# FMDV inh – blocks foot and mouth disease virus; FMDV antiviral cell-based qHTS; Potency, µM (highest dose often 57.9 µM), actives largely listed as inhibitors; 1.2% of 410,000 active; AID 1159524; calls by dose curve; tested in HEK293T cells; further: read-out not given here; nearly all actives have a fitted effect of over 45% in size
# RE007 growth inh – less growth of the S. pombe RE007 Vpr strain; S. pombe RE007 Vpr strain, BacTiter-Glo ATP luminescence, 24 h; Potency, µM (series often up to 92.2 µM), usual class: inhibitors; 0.21% of 360,000 active; active means well fitted falling curve with a large enough effect; inconclusive means small, poorly fitted or top-dose-only effect; inactive means no such curve, though single readings can be large or run the other way; further: nearly all actives have a fitted effect of over 50% in size
#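 Fission yeast RE007 carrying one integrated HIV-1 vpr copy, seeded at OD 0.01 in PMG+AL medium with 23 nL pinned compound. Grown 24 h at 30 degrees; viability read by BacTiter-Glo luminescence after 5 min.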
# Sm TGR inh – inhibitors of Schistosoma mansoni thioredoxin glutathione reductase; Q962Y6; 3% of 360,000 active; purified TGR, DTNB reduction, TNB absorbance 405 nm; AID 485364; Potency, µM (highest dose often 114 µM), actives largely listed as inhibitors; further: nearly all actives have a fitted effect of over 60% in size
#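 First, TGR (20 nM dispensed) and NADPH were mixed with compound. Second, a 15 min room-temperature incubation followed. Third, further NADPH and then DTNB were added to start the reaction. Finally, TNB absorbance was monitored kinetically.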
# Hits are given with their value; i = inactive; ? = inconclusive; nt = no result shown. Compounds with a hit are over-represented: about 3.7% of the library has one in this group of screens. Unless noted, the call rests on the fitted dose curve; in most records, active means well fitted curve in the direction sought with a large enough effect; inconclusive means small, poorly fitted or top-dose-only effect, or another doubt; inactive means no such curve, though single readings can be large; an effect the other way counts as inactive or inconclusive.
SMILES,Tb PYK inh,FMDV inh,RE007 growth inh,Sm TGR inh
Cc1ccc(S(=O)(=O)NNC(=S)NC(=O)c2ccc([N+](=O)[O-])cc2)cc1,i,i,i,7.94µM
NC(=O)CSc1ncnc2c1nnn2Cc1ccc(F)cc1,i,35µM,i,i
O=C1c2ccccc2-c2onc3ccc(Oc4ccccc4)c1c23,i,?,?,6.3µM
Cc1cc(C)c2cc(CN(Cc3ccco3)C(=O)NCc3ccccc3)c(=O)[nH]c2c1,i,i,i,50µM
O=C1C2C3C=CC(C4CC34)C2C(=O)N1Cc1ccco1 (configuration not stated),i,i,i,50µM
O=C(NCCc1ccc(Cl)cc1)c1cnc2sc(N3CCCC3)nn2c1=O,i,?,nt,i
Cc1cccc(N2CCN(c3ccc(C(=O)O)cc3NC(=O)c3cccc(Cl)c3)CC2C)c1 (configuration not stated),i,i,nt,i
CN(Cc1ccco1)C(=O)CN1C(=O)NC2(CCCC2)C1=O,i,i,i,nt
CN1C2CC(OC(=O)C(CO)c3ccccc3)C[C@@H]1[C@H]1OC21 (some centres not stated),nt,i,nt,nt
COc1ccc(CNC(=O)c2cc(S(=O)(=O)N3CCCCC3)ccc2Cl)cc1OC,i,14µM,i,nt
Cc1ccc(C(=O)Nc2nnc(S(=O)(=O)N3c4ccccc4CC3C)s2)cc1 (configuration not stated),i,i,nt,i
CCC(=O)Oc1ccc(-c2nc3ccccc3c(=O)o2)cc1,i,i,nt,i
CCCc1nc2sc3c(N4CCC(C)CC4)ncnc3c2c2c1CCCC2,i,i,nt,i
COc1ccc(C(=O)Nc2c(C)csc2C(=O)O)cc1,i,i,i,i
CCOC(=O)N1CCN(c2ncc3c(n2)CC(c2ccccc2O)CC3=O)CC1 (configuration not stated),i,22µM,nt,i
O=C(/C=C/c1ccc(Br)o1)NCCCN1CCOCC1,i,i,i,4.5µM
Cc1ccc(N(C)S(=O)(=O)c2cccc(C(=O)Nc3ccc(N4CCOCC4)cc3)c2)cc1,i,25.1µM,i,?
Cc1ccc(C)c(NC(=O)C2C3C=CC(O3)C2C(=O)O)c1 (configuration not stated),i,i,i,44.7µM
COc1cccc(C(=O)CC2c3c(c(Br)c4c(c3OC)OCO4)CCN2C)c1 (configuration not stated),nt,i,nt,nt
O=C(c1ccccc1-n1cccn1)N1CCOc2ccc(CN3CCOCC3)cc2C1,nt,i,nt,nt
Cc1sc2nc(CN3CCCC3)nc(NCc3ccncc3)c2c1C,i,i,i,40µM
COc1cc(/C=C2\SC(=S)NC2=O)ccc1OS(=O)(=O)c1ccccc1,nt,nt,nt,i
Oc1cc2c(cc1O)C1c3ccc(O)c(O)c3OCC1(O)C2 (configuration not stated),10µM,?,i,0.708µM
COc1cc(C2C3=C(CC(c4ccco4)CC3=O)Nc3ccccc3N2C(C)=O)cc(OC)c1OC (configuration not stated),i,i,i,79µM
COc1ccc(C(=O)N2CCC3(CC2)CCN(c2ncccn2)CC3)cc1,i,i,nt,nt
SMILES,Tb PYK inh,FMDV inh,RE007 growth inh,Sm TGR inh
O=C(O)C1Cc2ccccc2-c2ccccc2C1,i,i,i,i
COc1cccc2ccc(CN3CCC4(CC3)c3ccccc3[C@@H](NC(=O)c3ccccc3)[C@@H]4O)nc12,nt,i,nt,nt
COc1ccc(OC)c(N2C(=O)NC(=O)/C(=C\c3ccc([N+](=O)[O-])s3)C2=O)c1,?,i,?,11µM
CC(C)OCCCNC(=O)CN1C(=O)c2ccccc2Sc2ncccc21,i,i,nt,i
O=C(CSc1nc2ccccc2n1Cc1ccccc1Cl)NCc1ccccc1,i,i,nt,i
Cc1ccc2c(CC(=O)N(Cc3cccc(Cl)c3)C3CCS(=O)(=O)C3)coc2c1 (configuration not stated),i,i,nt,i
CSc1nnc(N2C(=O)C(O)=C(C(=O)c3ccco3)C2c2cccc(Cl)c2)s1 (configuration not stated),i,i,i,8.91µM
COc1ccc(/C=C2/CSC/C(=C/c3ccc(OC)c(OC)c3)C2=O)cc1OC,i,3.55µM,i,nt
CCOCCn1ccc2c(OCC(=O)Nc3cccc(F)c3)cccc2c1=O,i,i,nt,i
O=C(O)/C=C/S(=O)(=O)c1ccc2ccccc2c1,i,i,i,0.89µM
CCOC(=O)c1cc(-c2ccco2)nn1-c1ccc(C)cc1,i,i,i,14µM
CS(=O)(=O)N1CCC2(CCN(Cc3ccncc3)CC2)CC1,i,i,nt,nt
O=C(CN1C(=O)/C(=C\c2ccco2)SC1=S)Nc1ccc(O)cc1C(=O)O,i,i,i,25µM
CC1CCN(S(=O)(=O)c2ccc3c(c2)N(CC(=O)NCC(C)c2ccccc2)C(=O)CO3)CC1 (configuration not stated),i,i,nt,i
